# Screening data as filed in PubChem BioAssay.
# Most compounds without a hit are left out; they make up all but 21% or so of the library.
# IL1B secr inh: inhibitors of inflammasome signaling (IL-1 beta secretion). actives 4.7% (n = 360,000). activity change, % at 57.5 µM. THP-1 LPS/ATP IL-1B secretion, AlphaLISA, 16 h; active compounds read low; in the data active means activity change below about -50%; inconclusive means mostly about -30% to -49%; further: on the % scale 0 is the no-effect control and ±100 the full control effect
#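 Secreted IL-1B measured by AlphaLISA bead assay after 16 h compound exposure of THP-1 cells; compounds (final up to 57.5 uM) added 1 h before LPS (250 ng/mL) and ATP (1.25 mM) stimulation; lower signal means less secretion.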
# DT40 TDP1 no CPT: qHTS for Inhibitors of human tyrosyl-DNA phosphodiesterase 1 (TDP1): qHTS in cells in absence of CPT. DT40 Tdp1-/- hTDP1 cells, no CPT, ATP luminescence, 48 h. Potency, µM (highest dose often 46.2 µM), inactives show at the top dose activity change, negative = growth inhibition, usual class: inhibitors. actives 15% (n = 420,000); further: potency means the concentration at half of the fitted maximal effect; on the % scale 0 is the no-effect control and ±100 the full control effect; nearly all actives have a fitted effect of over 55% in size
#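 Seeded 400 DT40-hTDP1 cells/well (vehicle DMSO, no 20 nM CPT); pinned compounds; ≥48 hr at 37 °C; CellTiter-Glo luminescence as viability measure.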
# D3 antag: antagonists of human D3 dopamine receptor | P35462 | D3R cells, DiscoveRx beta-arrestin luminescence, antagonist mode; active compounds read low | max response, negative = inhibition, % | actives 2.5% (n = 360,000) | AID 652054; in the data active means max response below about -50%; inconclusive means no clear call, values can overlap the other calls; further: on the % scale 0 is the no-effect control and ±100 the full control effect
#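 Cells plated overnight at 1500 cells/well, then exposed to library compounds with dopamine controls for 90 minutes at 37 degrees C. DiscoveRx reagent added for 30–60 minutes at room temperature; luminescence read, quantitative HTS format.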
# ClpP mod: qHTS Assay for Activators of ClpP. actives 1.9% (n = 340,000). purified B. subtilis ClpP, FRET peptide cleavage, 20 min. Potency, µM (highest dose often 57.5 µM), for inactives: at the highest dose activity change, negative = active; active means well fitted falling curve with a large enough effect; inconclusive means small, poorly fitted or top-dose-only effect; inactive means no such curve, though single readings can be large or run the other way; further: potency means the concentration at half of the fitted maximal effect; the source files actives as falling curves though it sought activators and does not explain the sign; nearly all actives have a fitted effect of over 65% in size
#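 FRET quenching reversal measured ClpP activation: 10 microg/mL B. subtilis ClpP at pH 8 with the FRET-FV decapeptide, read at 430 nm after 320 nm excitation. The 20-min minus 0-min signal was scaled between DMSO/no-enzyme wells and ADEP (5.8 microM final).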
# DRD3 agonist: activates the human D3 dopamine receptor. P35462. D3R DiscoveRx beta-arrestin cells, luminescence, 90 min. max activation, %. actives 0.58% (n = 410,000). AID 652048; in the data active means max activation above about 30%; further: 0% is about no effect
#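 Agonist mode: compounds and dopamine controls were applied to plated cells for 90 min at 37 degrees C after an overnight attachment at 1500 cells/well. Luminescent read-out followed 30 - 60 minutes at room temperature with DiscoveRx detection reagent.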
# DT40 TDP1 CPT: DT40-hTDP1 cell growth loss with CPT; chicken DT40 Tdp1-/-;hTDP1 cells + 20 nM CPT, ATP luminescence, 48 h; actives 12% (n = 420,000); AID 686979; Potency, µM (series often up to 46.2 µM), for the others: at the highest dose activity change, negative = growth inhibition, most hits filed as inhibitors; further: potency means the concentration at half of the fitted maximal effect; on the % scale 0 is the no-effect control and ±100 the full control effect; nearly all actives have a fitted effect of over 55% in size
#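 Chicken DT40 Tdp1-/- cells stably complemented with human TDP1 were seeded at 400 cells/well in medium containing 20 nM camptothecin, exposed to pin-transferred compounds, and grown at 37 °C for at least 48 hr. Viability was read as ATP luminescence.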
# * marks the source's active call; other numbers are inactive results; ? = inconclusive; . = no result given; [ ] = another dose, or the depositor's remark. Unless noted, the call rests on the fitted dose curve; in most records, active means well fitted inhibition curve with a large enough effect; inconclusive means small, poorly fitted or top-dose-only effect; inactive means flat fitted curve, though single readings scatter.
SMILES,IL1B secr inh,DT40 TDP1 no CPT,D3 antag,ClpP mod,DRD3 agonist,DT40 TDP1 CPT
CC(=O)Oc1ccccc1N(C(C)=O)S(=O)(=O)c1ccc(C)cc1,0,-2%,3,-1%,16,-12%
COc1ccc(CN2C(=O)C(CC(=O)NCc3cccc4ccccc34)CC(C(=O)N(C(C)C)C(C)C)=C2C)cc1 (configuration not stated),-70*,?,0,0%,0,?
CCN(CC)S(=O)(=O)c1cccc(NC(=O)CN(C)Cc2cccc(OC)c2)c1,29,23µM*,-21,.,-5,?
Cc1ccc(C(c2sc3nc(-c4ccco4)nn3c2O)N2CCN(c3ccc(F)cc3)CC2)cc1 (configuration not stated),.,-8%,.,-2%,6,-1%
CC1CN(Cc2ccccc2)C(=S)N(c2ccccc2)C1=O (configuration not stated),12,-21%,1,.,-27,-3%
c1ccc(Cc2c(-c3ccccc3)nc3c4ccccc4ccn23)cc1,40,?,21,32µM*,1,?
CCCCCCC1CCC(C(=O)Nn2c(C)nc3ccccc3c2=O)CC1 (configuration not stated),24,18µM*,18,-2%,30*,?
COc1ccccc1CNC(=O)CSc1ccc(-c2sc(-c3ccccc3)nc2C)nn1,.,18µM*,.,28µM*,13,?
Cc1cccc(C(c2sc3nc(-c4ccco4)nn3c2O)N2CCN(c3ccccc3F)CC2)c1 (configuration not stated),.,-13%,.,-1%,-10,-17%
COc1ccc(OCc2cc(C(=O)NCCc3ccccc3)no2)c(Cl)c1,0,10µM*,-11,0%,4,7.3µM*
O=C1c2ccccc2-c2n[nH]c3cccc1c23,-77*,21µM*,23,-2%,4,8.9µM*
O=C(NCc1cccnc1)c1sc2cc(Cl)ccc2c1Cl,?,?,-18,-3%,-3,?
CN1C(=O)/C(=C2\SC(N)=NC2=O)c2ccccc21,-18,26µM*,16,0%,3,18µM*
C[C@H](CO)N1C[C@H](C)[C@@H](CN(C)Cc2cccnc2)Oc2cc(-c3cccnc3)ccc2S1(=O)=O,-21,-28%,7,1%,4,-20%
COc1ccc(OCC(=O)Nn2c(-c3ccc(OC)cc3)nc3ccccc3c2=O)cc1,6,?,-24,-2%,-1,-3%
CCCCN1C[C@H](C)[C@@H](CC(=O)NCc2ccccc2)C1=O,2,9%,-9,0%,4,2%
O=CNc1c(Br)cc2c(c1Br)Cc1cc(Br)ccc1-2,10,-10%,-3,3%,-2,-17%
COc1cccc(C(=O)NCC2Cc3cccc(-c4cccnc4)c3O2)c1 (configuration not stated),.,?,.,.,.,-12%[9.04 µM]
CC(C)(C)[C@@H]1COC(=O)[C@H](Cc2ccc(F)cc2)CC/C=C\C[C@@H](CC(=O)N(CCO)Cc2ccccc2)C(=O)N1,-11,23µM*,3,2%,19,5.8µM*
COc1ccc(CCNC2=C(Cl)C(=O)N(CCc3ccc(OC)c(OC)c3)C2=O)cc1OC,27,10µM*,79,1%,11,15µM*
CCCN(C1CCS(=O)(=O)C1)S(=O)(=O)c1cc(OC)ccc1OC (configuration not stated),0,19%,-1,-3%,-6,2%
Cc1c(NC(=O)Cn2[nH]c(=O)c3ccccc3c2=O)c(=O)n(-c2ccccc2)n1C,18,-3%,-52*,-6%,1,?
Cc1ccccc1CN1C(=O)C(O)(CC(=O)c2ccccc2)c2cc(Cl)ccc21 (configuration not stated),.,?,.,-2%,-9,-102%
C[C@H](NC(=O)OC(C)(C)C)C(=O)c1ccco1,.,-4%,.,-2%,.,-2%
Cc1ccccc1C[n+]1cccc2ccccc21,35,15µM*,8,0%,3,?
SMILES,IL1B secr inh,DT40 TDP1 no CPT,D3 antag,ClpP mod,DRD3 agonist,DT40 TDP1 CPT
Cc1cccc(OCCCn2c(CCNC(=O)C3CCCCC3)nc3ccccc32)c1,.,12µM*,.,2%,-18,13µM*
COc1ccccc1C1CC(c2ccc(F)cc2)Nc2ncnn21 (configuration not stated),6,21µM*,?,1%,-9,7.3µM*
O=[N+]([O-])c1ccc(/C=C/c2ccnc3ccccc23)cc1,.,16µM*,.,-8%,.,11µM*
CCOc1ccc(NC(=O)Cc2ccc(NC(=O)N3CCCCc4ccccc43)cc2)cc1,.,5.2µM*,.,-2%,-5,5.2µM*
CC(C)Oc1ccc(C(=O)Nc2cccc(S(=O)(=O)N3CCCC3)c2)cc1,?,21µM*,5,.,0,29µM*
CN(C1CCCCC1)S(=O)(=O)CCNC(=O)c1ccccc1,4,4%,-2,-1%,-6,2%
CCn1nnc(NC(=O)c2sc3ccccc3c2Cl)n1,2,-22%,-19,-5%,-3,-10%
CCOC(=O)C1=C(C)NC(SC)=C(C#N)C1CC(C)C (configuration not stated),?,3.7µM*,-23,.,-1,3.7µM*
CCCSC1=N/C(=C\c2ccc([N+](=O)[O-])o2)C(=O)S1,-7,?,0,0%,1,21µM*
COc1ccccc1NS(=O)(=O)c1cc(NC(=O)c2ccccc2[N+](=O)[O-])ccc1N1CCOCC1,-4,?,-7,.,7,?
